Compound activity: PubChem BioAssay, National Center for Advancing Translational Sciences (NCATS)
Caspase-1 inhib = caspase-1 (human) inhibition, allosteric or competitive. Caspase-1 enzyme, Ac-WEHD-AFC fluorogenic rate. P29466. Potency, µM (titrated, usually from 57.5 µM), without a hit: at the highest dose activity change, negative = inhibition, hits mostly inhibitors. hit rate 0.03% among 75,000. AID 900;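 further: plate controls were vehicle for no effect and no substrate for full effect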
Target sequence (P29466 120-297 limits assumed): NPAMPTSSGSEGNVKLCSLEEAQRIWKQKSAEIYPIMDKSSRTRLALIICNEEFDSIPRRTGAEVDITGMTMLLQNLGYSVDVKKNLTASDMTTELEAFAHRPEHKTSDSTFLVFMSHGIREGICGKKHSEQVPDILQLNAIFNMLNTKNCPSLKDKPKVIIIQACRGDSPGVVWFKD
Target sequence (P29466 317-404 limits assumed): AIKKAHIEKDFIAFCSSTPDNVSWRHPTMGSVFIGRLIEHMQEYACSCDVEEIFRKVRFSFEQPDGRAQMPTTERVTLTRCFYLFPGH
15-hLO inh = inhibitors of human 15-lipoxygenase (ALOX15); AID 887; P16050; purified 15hLO-1, xylenol orange hydroperoxide absorbance; Potency, µM (series often up to 57.1 µM), without a hit: at the highest dose activity change, negative = inhibition, actives largely listed as inhibitors; hit rate 1.4% among 74,000; further: on the % scale 0 is the no-effect control and ±100 the full control effect; nearly all actives have a fitted effect of over 55% in size
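Quantitative HTS in 25 mM Hepes pH 7.5 containing 0.01% Triton X-100: human 15hLO-1 at 40 nM, arachidonic acid at 50 uM, 6 min turnover. Product quantified via ferrous oxidation/xylenol orange, 573:405 nm absorbance ratio.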
HEK293 cAMP cs = parental HEK293 cAMP activation (counter-screen) | parental HEK293 CNG cAMP sensor, membrane potential fluorescence | Potency, µM (titrated, usually from 57.1 µM), for the others: top-dose activation, usual class: activators | hit rate 2.5% among 73,000 | AID 938; further: % of control where 0% means no effect; nearly all actives have a fitted effect of over 55% in size
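Parental HEK 293 cells stably expressing a modified CNG channel (no TSHR) report cAMP rise as membrane depolarization. Membrane potential dye with 100 uM RO 20-1724 was loaded for 60 min at room temperature, then compound added for 30 min; fluorescence read at 590 nm.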
TSHR agonist = agonists of human thyroid stimulating hormone receptor; P16473; HEK293-CNG-TSHR cells (CNG channel as cAMP sensor), membrane potential dye, cAMP; Potency, µM (titrated, usually from 57.1 µM), without a hit: at the highest dose activation, usual class: activators; hit rate 0.48% among 73,000; AID 926; active means well fitted activation curve with a large enough effect in the main read-out, with a control signal flat, not every such curve was filed as active; inconclusive means small, poorly fitted or top-dose-only effect, or a change in a side signal; inactive means no such curve, though single readings can be large or run the other way; % of control where 0% means no effect;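 further: the control signal comes from parental cells without the receptor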
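cAMP rise detected as CNG-channel membrane depolarization by fluorescent dye (emission 590 nm), 30 min after compound, following 60 min dye loading containing 100 uM RO 20-1724 at room temperature. Cells: TSHR/CNG HEK 293, with parental CNG HEK 293 as control.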
15-hLO-2 inh = blocks human 15-lipoxygenase 2 activity; AID 881; Potency, µM (titrated, usually from 57.1 µM), for inactives: top-dose activity change, negative = inhibition, most hits filed as inhibitors; hit rate 0.56% among 110,000; purified 15hLO-2, xylenol orange hydroperoxide absorbance; further: on the % scale 0 is the no-effect control and ±100 the full control effect; nearly all actives have a fitted effect of over 60% in size
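Screening format was qHTS against 50 nM purified 15hLO-2 in Hepes pH 7.5 with detergent. Activity follows hydroperoxide formation from 45 uM arachidonic acid, measured as 573:405 nm absorbance ratio of the ferric-xylenol orange complex.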
Caspase-7 inhib = allosteric or competitive inhibitors of human caspase-7 | recombinant caspase-7, Ac-DEVD-AFC fluorescence rate | Potency, µM (titrated, usually from 57.5 µM), without a hit: top-dose activity change, negative = inhibition, hits mostly inhibitors | hit rate 0.02% among 75,000; active means well fitted inhibition curve with a large enough effect in the main read-out, with a control signal flat, not every such curve was filed as active; inconclusive means small, poorly fitted or top-dose-only effect, or a change in a side signal; further: % of control where 0% means no effect
Target sequence (P55210 24-198 limits assumed): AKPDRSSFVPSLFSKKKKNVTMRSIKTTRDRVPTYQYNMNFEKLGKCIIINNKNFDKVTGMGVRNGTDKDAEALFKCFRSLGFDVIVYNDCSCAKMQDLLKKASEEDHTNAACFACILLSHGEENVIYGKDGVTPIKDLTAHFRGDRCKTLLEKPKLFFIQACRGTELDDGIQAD
Target sequence (P55210 207-303 limits assumed): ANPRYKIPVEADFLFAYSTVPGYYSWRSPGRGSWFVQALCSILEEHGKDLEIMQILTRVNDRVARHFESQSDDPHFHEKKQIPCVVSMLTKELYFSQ
* marks the source's active call; other numbers are inactive results; [ ] = remark or other dose. The list is not random: actives were taken first. Their share in the collection is about 3%. Unless noted, the call rests on the fitted dose curve; in most records, active means well fitted curve in the direction sought with a large enough effect; inconclusive means small, poorly fitted or top-dose-only effect, or another doubt; inactive means no such curve, though single readings can be large; an effect the other way counts as inactive or inconclusive. Potency means the concentration at half of the fitted maximal effect.

Screening c1ccc(-c2nnn(C34CC5CC(CC(C5)C3)C4)n2)cc1 returned Caspase-1 inhib -1.3%, 15-hLO inh -0.5%, HEK293 cAMP cs 19.0%, TSHR agonist 31.6µM*, 15-hLO-2 inh -1.3% and Caspase-7 inhib -1.0%.
For CCOC(=O)CCN1CCN(C(=O)c2ccc(-n3c(=O)c(=O)[nH]c4ccccc43)cc2)CC1 the results were Caspase-1 inhib -2.4%, 15-hLO inh 12.6µM*, HEK293 cAMP cs -3.7%, TSHR agonist -1.5% and Caspase-7 inhib -1.2%.
COC(=O)c1ccc(Nc2nc(C)cc(=O)[nH]2)cc1 was read as Caspase-1 inhib -2.6%, 15-hLO inh -6.5%, HEK293 cAMP cs 12.6µM*, TSHR agonist inconclusive, 15-hLO-2 inh 4.2% and Caspase-7 inhib -2.9%.
`N#CC1=C(N)C(C#N)(C#N)C(c2cccnc2)C2CCCC=C12` (stereo not drawn) gave 15-hLO inh 25.1µM*, HEK293 cAMP cs -3.2%, TSHR agonist -4.2%, 15-hLO-2 inh -6.7% and Caspase-7 inhib inconclusive.
CSCSC1=C(C#N)C(c2ccc(Cl)cc2)C(C(C)=O)=C(C)N1 (stereo not drawn) was read as Caspase-1 inhib -13.8%, 15-hLO inh inconclusive, HEK293 cAMP cs 25.1µM*, TSHR agonist inconclusive, 15-hLO-2 inh inconclusive and Caspase-7 inhib -11.0%.
Screening COc1ccc(C2CC(=O)N3CN(Cc4ccco4)CSC3=C2C#N)cc1 (stereo not drawn) returned Caspase-1 inhib -4.1%, 15-hLO inh inconclusive, HEK293 cAMP cs 3.8%, TSHR agonist 1.9%, 15-hLO-2 inh -29.0% and Caspase-7 inhib -16.4%.
For CCc1cc(C(C)=O)c(O)cc1OCCCCCC(C)(C)c1nn[nH]n1 the results were Caspase-1 inhib -4.0%, 15-hLO inh 20µM*, HEK293 cAMP cs 20µM*, TSHR agonist inconclusive, 15-hLO-2 inh 4.1% and Caspase-7 inhib -7.6%.
For COc1ccc(C(c2nnnn2C2CCCCC2)N2CCN(c3ccc(OC)cc3)CC2)cc1 (stereo not drawn) the results were Caspase-1 inhib 0.5%, 15-hLO inh 2.0%, HEK293 cAMP cs 15.9%, TSHR agonist 17.9%, 15-hLO-2 inh 2.5% and Caspase-7 inhib 0.0%.
CC(=O)C1=C(C)NC(SCC(=O)c2ccc(Cl)cc2Cl)=C(C#N)C1c1ccco1 (stereo not drawn) was read as 15-hLO inh 12.6µM*, HEK293 cAMP cs 2.8%, TSHR agonist 7.5%, 15-hLO-2 inh -27.4% and Caspase-7 inhib inconclusive.
`O=[N+]([O-])c1ccc(CCO)cc1` gave Caspase-1 inhib -3.8%, 15-hLO inh -5.2%, HEK293 cAMP cs -14.2%, TSHR agonist inconclusive, 15-hLO-2 inh -5.3% and Caspase-7 inhib 0.7%.
For COC(=O)c1ccccc1NC(=O)C1CC(=O)N(c2ccc(C)c(C)c2)C1 (stereo not drawn) the results were 15-hLO-2 inh 3.2%.
C[C@H]1CN(CCO)CCN1c1ccccc1 was read as Caspase-1 inhib 1.1%[11.5 µM], 15-hLO inh -8.1%[11.4 µM], HEK293 cAMP cs -0.3%[11.4 µM], TSHR agonist -5.3%[11.4 µM], 15-hLO-2 inh -0.2%[11.4 µM] and Caspase-7 inhib 2.0%[11.5 µM].
Screening Cc1ccc2nc3nc4ccc[nH]c4cc3c2c1 returned Caspase-1 inhib -2.0%[11.5 µM], 15-hLO inh -3.4%[11.4 µM], HEK293 cAMP cs 2.5%[11.4 µM], TSHR agonist 10.6%[11.4 µM] and Caspase-7 inhib -0.6%[11.5 µM].
Screening CCOC(=O)c1c(C)n(CC(O)c2ccccc2)c2ccc(O)cc12 (stereo not drawn) returned Caspase-1 inhib -0.6%, 15-hLO inh -8.1%, HEK293 cAMP cs -2.4%, TSHR agonist 25.1µM*, 15-hLO-2 inh -11.6% and Caspase-7 inhib 0.6%.
`Oc1ccccc1-c1cc(-c2ccccc2Cl)[nH]n1` gave Caspase-1 inhib -2.7%, 15-hLO inh 12.6µM*, HEK293 cAMP cs -9.0%, TSHR agonist -2.8%, 15-hLO-2 inh 8.3% and Caspase-7 inhib -6.9%.
